The target in assay [1] is Glutathione peroxidase 1 (Homo sapiens) (UniProt P07203). Briefly: Primary qHTS Assay for Inhibitors of Recombinant Selenoprotein Glutathione Peroxidase 1 (GPX1) (AID 1845191). Note: nearly all actives have a fitted effect of over 65% in size. The method in brief:
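10 nM GPX1 + cpd, 30 min RT; start w/ 1 mM GSH, 0.5 mM cumene hydroperoxide, 0.5 mM NADPH, 100 nM GR, 0.01% BSA; buffer 50 mM Tris-HCl pH 7.5, 2 mM EDTA, 150 mM NaCl; Fl 340/450, 0 & 15 min.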

Assay [2] deals with Phospholipid hydroperoxide glutathione peroxidase GPX4 (Homo sapiens) (UniProt P36969). Briefly: Primary qHTS Assay for Inhibitors of Recombinant Selenoprotein Glutathione Peroxidase 4 (GPX4) (AID 1845192). Note: nearly all actives have a fitted effect of over 65% in size. Put shortly:
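NADPH consumption, followed by fluorescence at 340/450 nm between 0 and 15 min, reports GPX4 activity via coupled glutathione reductase (100 nM). Enzyme 200 nM was pre-exposed to compound 30 min; 0.5 mM cumene hydroperoxide and 1 mM GSH served as substrates.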
For orientation: Quantitative high-throughput screening tests each substance at several concentrations.

Assay [3] can be described thus: Primary fluorescence-based thiol-reactive (MSTI) qHTS assay for identification of artifact compounds. (AID 1845221).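 Note: series mostly up to about 54 µM; thiol-reactive compounds lower the probe fluorescence signal; nearly all actives have a fitted effect of over 65% in size.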 Put shortly:
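Compounds were incubated 1 h at room temperature in the dark with the MSTI probe (4 uM) in PBS pH 7.4, 2% DMSO. Signals were normalized between Acetyl-MSTI and MSTI.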

Assay [4] relates to Nanoluciferase (engineered Oplophorus gracilirostris luciferase). In words: Primary Nanoluciferase (NLuc) qHTS assay for identification of artifact compounds. (AID 1845222). Note: series mostly up to about 54 µM. Put shortly: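 Luminescence from secreted NLuc (filtered, 1:55-diluted S16 cell medium) read 5 min after Nano-Glo substrate; compounds preincubated 15 min, RT. Hill fits of inhibition normalized to DMSO and no-enzyme.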

Assay [5] in a line: Primary redox qHTS assay for identification of artifact compounds. (AID 1845223). Put shortly:
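Amplex Red (25 uM) and HRP (250 mU/mL) in HBSS, with compounds for 15 min, then 250 uM DTT for 30 min, room temperature, dark. Fluorescence 525/598 nm read; normalized to DMSO and 10 uM DA3003; Hill fit.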

Assay [6] in a line: Quantitative High-Throughput drug screen in 47 multiple myeloma cell lines against the NCATS MIPE library collection: Delta47_JCRB cell viability assay (AID 1918925; note: nearly all actives have a fitted effect of over 45% in size; note: potency is the fitted concentration of half-maximal effect). Put shortly: (§1)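 Viability readout: CellTiter-Glo luminescence following 5 min room-temperature incubation with reagent. Prior exposure: 48 h, 37C, humidified 5% CO2, 500 cells per well.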
Assay [7] in a line: Quantitative High-Throughput drug screen in 47 multiple myeloma cell lines against the NCATS MIPE library collection: AMO1_DSMZ cell viability assay (AID 1918927; note: nearly all actives have a fitted effect of over 30% in size; note: potency is the fitted concentration of half-maximal effect). The method in brief: as §1
Assay [8] in a line: Quantitative High-Throughput drug screen in 47 multiple myeloma cell lines against the NCATS MIPE library collection: ARD_JJKsccE7 cell viability assay (AID 1918929; note: potency is the fitted concentration of half-maximal effect). Put shortly:
as §1

Assay [9] has as its target Metallo-beta-lactamase type 2 (Klebsiella pneumoniae) (UniProt C7C422). Briefly: qHTS to identify inhibitors of the New Delhi Metallo-beta-lactamase (NDM): assay validation screen against the NCATS LOPAC Collection (AID 1794843).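 Note: nitrocefin turnover by NDM-1 measured as 485 nm absorbance at plateau; series mostly up to about 38 µM.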 Put shortly: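 NDM-1 at 2 nM final in 50 mM HEPES pH 7.0 with 1 uM ZnSO4 and 0.01% Tween20 was preincubated with library compounds in DMSO. Nitrocefin (50 uM stock) was then added, and absorbance at 485 nm was read at the kinetic plateau.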

Assay [10] in a line: Quantitative High-Throughput drug screen in 47 multiple myeloma cell lines against the NCATS MIPE library collection: ARP1_JJKsccF8 cell viability assay (AID 1918928; note: nearly all actives have a fitted effect of over 40% in size; note: potency is the fitted concentration of half-maximal effect). Put shortly:
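Myeloma cells, 500 per well, were exposed to MIPE 4.0 drugs by pin transfer for 48 h at 37 °C, 5% CO2. Viability was read as ATP luminescence with CellTiter-Glo, normalised to DMSO-only (100%) and medium-only (0%) wells.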

A short description of assay [11]: Quantitative High-Throughput drug screen in 47 multiple myeloma cell lines against the NCATS MIPE library collection: FR4_PLB cell viability assay (AID 1918924; note: nearly all actives have a fitted effect of over 35% in size; note: potency is the fitted concentration of half-maximal effect). The method in brief: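 Primary qHTS used for cherry-picking: cells at 500/well, library compounds for 48 h (37C, 5% CO2), luminescent ATP assay.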
A short description of assay [12]: Quantitative High-Throughput drug screen in 47 multiple myeloma cell lines against the NCATS MIPE library collection: EJM_DSMZ cell viability assay (AID 1918926; note: nearly all actives have a fitted effect of over 30% in size; note: potency is the fitted concentration of half-maximal effect). Put shortly:
as §1

Molecules are shown by their SMILES. Results filed as inconclusive are left out. Active and inactive are the calls of the source. Calls come from the whole dose curve; as a rule, active = well fitted curve in the direction sought with a large enough effect; inconclusive = small, poorly fitted or top-dose-only effect, or another doubt; inactive = no such curve, though single readings can be large; an effect the other way counts as inactive or inconclusive.

Chain of Phospholipid hydroperoxide glutathione peroxidase GPX4 (Homo sapiens) (P36969 whole entry, looked up): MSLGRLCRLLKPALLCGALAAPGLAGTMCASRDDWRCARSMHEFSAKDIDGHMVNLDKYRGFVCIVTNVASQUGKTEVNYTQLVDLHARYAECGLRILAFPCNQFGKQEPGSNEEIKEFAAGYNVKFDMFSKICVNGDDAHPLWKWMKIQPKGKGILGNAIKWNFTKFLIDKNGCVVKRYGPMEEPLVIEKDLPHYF
Chain of Metallo-beta-lactamase type 2 (Klebsiella pneumoniae) (C7C422 whole entry, looked up): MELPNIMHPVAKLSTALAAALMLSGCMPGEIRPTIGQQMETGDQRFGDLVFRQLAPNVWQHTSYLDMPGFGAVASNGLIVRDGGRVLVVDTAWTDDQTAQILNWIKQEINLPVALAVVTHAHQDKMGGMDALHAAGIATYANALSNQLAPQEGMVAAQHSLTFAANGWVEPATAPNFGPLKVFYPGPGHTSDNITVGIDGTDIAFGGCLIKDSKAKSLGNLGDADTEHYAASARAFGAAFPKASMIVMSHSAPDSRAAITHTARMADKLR
Chain of Glutathione peroxidase 1 (Homo sapiens) (P07203 whole entry, looked up): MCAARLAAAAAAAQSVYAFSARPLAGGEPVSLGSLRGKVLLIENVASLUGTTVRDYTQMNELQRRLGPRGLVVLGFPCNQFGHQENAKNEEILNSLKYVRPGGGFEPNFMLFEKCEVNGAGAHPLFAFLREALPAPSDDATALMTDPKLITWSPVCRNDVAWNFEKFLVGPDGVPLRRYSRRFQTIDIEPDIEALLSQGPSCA

Turning to `COc1cc2c(N3CCN(C(=O)Nc4ccc(OC(C)C)cc4)CC3)ncnc2cc1OCCCN1CCCCC1`, the Potency entry in assay [1], in assay [2], in [3], in [7] and in [8] was “inactive” throughout. The call in assay [4] and in [5] was inactive. Further, the Potency in [6] was 8.33 µM (active).
Take `O=C(CCc1ccc(O)cc1)c1c(O)cc(O)cc1O`: the compound was classed as inactive in assay [9]. Besides, the Potency entry in assay [1] and in assay [2] was “inactive” in each case. For the same compound, the Potency in [6] was 0.118 µM (active); in assay [7] it was 0.59 µM (active); in assay [10], 1.32 µM (active); in assay [8], 0.372 µM (active).
On to `O=C(O)c1cccc(-c2noc(-c3ccccc3F)n2)c1`, for which the Potency result in assay [1], in assay [2], in [3], in assay [11], in [6] and in assay [12] was “inactive” in each case. Moreover, the Potency result in [7] is “inactive”. Besides, the compound was classed as inactive in assay [5]. In assay [8], the Potency is 14.8 µM (active).
For `NC(=NCc1ccccc1)NC(=O)c1nc(Cl)c(N)nc1N`, the compound was called inactive in assay [9]. Besides, the Potency entry in [1], in assay [11], in assay [12] and in assay [10] was “inactive” each time. Besides, in assay [6], the Potency was 6.62 µM (active).
Consider `C[C@@H](N)C1CCC(C(=O)Nc2ccncc2)CC1` (some centres undefined), for which the call in assay [9] was inactive. The Potency result in assay [1], in assay [2], in assay [12], in [7] and in assay [10] was “inactive” in each case.
`COc1cc2c(cc1OC)C1CC(=O)C(CC(C)C)CN1CC2` (centres undefined): the compound was classed as inactive in [9]. Besides, the Potency entry in assay [1], in assay [2], in assay [11], in assay [6], in assay [12] and in [8] was “inactive” throughout.
Turning to `CCOC(=O)C(C)Oc1cccc2c(=O)n(CC(=O)Nc3ccc4c(c3)OCCO4)ccc12` (centres undefined), the result in [9] was inactive. In addition, the Potency entry in assay [1], in assay [2], in assay [12] and in assay [8] was “inactive” in each case. Moreover, in assay [7], the Potency was 16.6 µM (active).
For `O=c1cc(N2CCOCC2)oc2c(-c3ccccc3)cccc12`, in assay [9], the outcome was inactive. Moreover, the Potency entry in assay [1], in assay [2], in [7] and in assay [8] was “inactive” each time. For the same compound, the Potency is 16.6 µM (active) in [11], 1.48 µM (active) in [6] and 18.7 µM (active) in [10].
As to `Cc1nccn1CC1CCc2c(c3ccccc3n2C)C1=O` (centres undefined), the Potency entry in assay [1], in assay [2], in [3], in [11], in assay [12] and in [8] was “inactive” in each case. In addition, the outcome in assay [4] and in assay [5] was inactive.
Consider `Clc1ccc2c(N3CCN(CCCN4CCN(c5ccnc6cc(Cl)ccc56)CC4)CC3)ccnc2c1`, for which the result in [9] was inactive. In addition, the Potency entry in assay [1], in assay [2], in [11], in assay [7] and in assay [8] was “inactive” throughout.
On to `O=C1c2c(O)cc(O)cc2OC(c2ccc(O)c(O)c2)C1O` (centres undefined), for which the compound was called inactive in [9]. Besides, the Potency entry in assay [1], in assay [2], in assay [11], in [6], in assay [12] and in assay [7] was “inactive” each time. Moreover, in assay [10], the Potency entry was “inactive”.
Regarding `NCCCCNCCCN`, in assay [9], the call was inactive. Moreover, the Potency result in [1], in assay [2], in assay [7] and in [8] was “inactive” throughout. Also, the values for the Potency in assay [6], in [12] and in assay [10] were 23.5 µM (active), 23.5 µM (active) and 16.6 µM (active), respectively.
As to `COc1ccc(C2(C#N)CCC(C(=O)O)CC2)cc1OC1CCCC1` (centres undefined), the Potency entry in assay [1], in [2], in assay [3], in assay [11], in assay [12] and in [7] was “inactive” each time. Moreover, the Potency result in [10] and in [8] was “inactive” in each case. Besides, the result in assay [4] and in assay [5] was inactive.
Consider `CC1(C)C(=O)N(CCN2CCC(C(=O)c3ccc(F)cc3)CC2)c2ccccc21`, for which the compound was called inactive in assay [9]. Further, the Potency entry in assay [1], in assay [2], in assay [11] and in assay [12] was “inactive” each time. In addition, the Potency was 16.6 µM (active) in [6], 6.62 µM (active) in assay [7], 20.9 µM (active) in [10] and 9.35 µM (active) in assay [8].
For the compound `O=C1c2ccccc2-c2n[nH]c3cccc1c23`, the compound was classed as inactive in assay [9]. The Potency result in [1], in assay [2] and in assay [11] was “inactive” each time. Further, the Potency in assay [12] is 0.0017 µM (active); in assay [7], 20.9 µM (active); in assay [8], 1.18 µM (active).
Consider `Nc1nc(OCc2ccccc2)c2[nH]cnc2n1`, for which the call in assay [9] was inactive. Further, the Potency entry in assay [1], in assay [2], in assay [11] and in [12] was “inactive” each time. For the same compound, the Potency in [10] is 20.9 µM (active).
As for `Nc1nc(N)c(N=O)c(OCC2CCCCC2)n1`, the result in assay [9] was inactive. Besides, the Potency entry in assay [1] and in assay [2] was “inactive” each time. For the same compound, the Potency in [11] was 18.7 µM (active); in [6], 4.18 µM (active); in assay [12], 10.5 µM (active); in assay [7] it was 13.2 µM (active); in assay [10] it was 14.8 µM (active); in assay [8], 5.26 µM (active).
Consider `CN(c1nccc(=O)[nH]1)C1CCN(c2nc3ccccc3n2Cc2ccc(F)cc2)CC1`, for which the Potency result in assay [1], in assay [2], in assay [3], in assay [11], in assay [7] and in assay [10] was “inactive” each time. Moreover, the Potency result in assay [8] was “inactive”. Besides, the call in [4] was inactive. Also, the Potency in assay [6] was 4.69 µM (active).
As for `O=c1c(O)c(-c2cc(O)c(O)c(O)c2)oc2cc(O)cc(O)c12`, the compound was called inactive in assay [9]. Moreover, the Potency result in assay [1], in [2], in [6], in [12], in [7] and in assay [8] was “inactive” each time.

(Values after PubChem BioAssay (NCATS).)
